The list shows a part of the results. A number with no mark means an inactive call.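 Rule for the calls: active = mean inhibition across replicates above a set limit taken from the earlier primary screen (cut at about 11% in these data); inactive = the rest.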
Biological target: RNA-editing ligase 1, mitochondrial (Trypanosoma brucei brucei) (UniProt P86926)
Experiment: T. brucei editing ligase REL1 blockade – biochemical, FRET fluorescence, triplicate, confirmation (AID 1117282);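 note: 0% = REL1 with substrate and DMSO and 100% = REL1 plus control inhibitor NSC42067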
Details: TbREL1 RNA ligation, at 9.66 µM, active compounds read high

Chain of RNA-editing ligase 1, mitochondrial (Trypanosoma brucei brucei) (P86926 whole entry, looked up): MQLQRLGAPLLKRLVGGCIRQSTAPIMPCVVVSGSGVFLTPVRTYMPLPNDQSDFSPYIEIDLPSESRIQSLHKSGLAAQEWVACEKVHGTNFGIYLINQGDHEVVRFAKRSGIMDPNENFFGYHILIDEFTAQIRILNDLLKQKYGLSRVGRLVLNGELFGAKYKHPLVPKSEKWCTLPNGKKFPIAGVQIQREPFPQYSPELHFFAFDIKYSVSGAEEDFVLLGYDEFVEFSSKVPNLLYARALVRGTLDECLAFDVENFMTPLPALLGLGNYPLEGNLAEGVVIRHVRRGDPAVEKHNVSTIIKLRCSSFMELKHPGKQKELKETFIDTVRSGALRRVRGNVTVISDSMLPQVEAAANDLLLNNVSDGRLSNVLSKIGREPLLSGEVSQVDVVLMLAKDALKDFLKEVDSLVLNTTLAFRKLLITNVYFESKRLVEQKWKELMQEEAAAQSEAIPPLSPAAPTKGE

| SMILES | inhibition [%] |
| --- | --- |
| CN1CCN(c2cc(N3CCNCC3)ccc2[N+](=O)[O-])CC1 | 9.79 |
| O=c1[nH]c2ccccc2n1C1CCN(C(c2ccccc2)c2nnnn2Cc2ccccc2)CC1 (stereo not drawn) | 1.44 |
| CC1CCCCN1Cc1cccnc1 (stereo not drawn) | 5.17 |

— PubChem BioAssay AID1117282 (The Scripps Research Institute Molecular Screening Center, 2014)
